Calls of active or inactive are those of the source.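 Rule for the calls, unless noted: active = inhibition above 54%, about 3 SD of non-fluorescent compounds; inactive = the rest.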
Columns and labels:
[1] = reduced mouse 2C T cell binding to pMHC/ICAM-1 vesicles – MLPCN validation set, flow cytometry, LFA-1/ICAM-1 modulator project, pilot screen (AID 2523;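 active = response below a set limit, under 55% cells CD8-positive and vesicle-bound, and CD8 cells' 90th-percentile brightness under 279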;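 for vesicle binding response: mean PE anti-B7-1 fluorescence of CD8+ cells relative to row control; 100% = QL9-loaded vesicles with DMSO vehicle in the same plate row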); conditions: 2C mouse CD8+ T cells, at 7 µM, stronger effect = lower value; double positive events: measured here: CD8+/vesicle+ event percentage
[2] = target: Integrin beta-1 (Homo sapiens) + Integrin alpha-4 (Homo sapiens) (UniProt P13612+P05556); assay: alpha4beta1 integrin LIBS antibody binding reduction – U937 cells, HUTS-21 mAb, flow cytometry, validation set, VLA-4 allosteric modulator project, pilot screen (AID 2674;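 active = inhibition above 50%, about 3 SD of the validation set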;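 note: antibody binding induced by the VLA-4 ligand LDV present at three times its Kd; 0% = LDV ligand with antibody and no compound and 100% = antibody without LDV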); conditions: HUTS-21 LIBS mAb binding, at 6.7 µM, stronger effect = higher value, binding induced by LDV ligand
[3] = calorie-restriction mimetic ROS inhibitors, yeast – validation compound set, pilot screen (AID 2706;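 active = superoxide response below 65% of plate, a cut near 3 SD across the whole screen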;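 note: yeast exposed to compound for one week at 30 degrees C before staining; 100% = mean of all compound wells on the same plate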); conditions: S. cerevisiae aging, superoxide DHE fluorescence; at 10 µM, stronger effect = lower value
[4] = target: Beta-adrenergic receptor kinase 1 (Homo sapiens) (UniProt P25098); assay: GRK2 binders displacing RNA aptamer, biochemical, validation, human GRK2, bead flow cytometry (AID 488806;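 active = aptamer binding inhibition above 30%, about 3 SD of noise from non-fluorescent compounds; inactive = inhibition at or below 30%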); conditions: bead-bound GRK2, FAM-aptamer displacement, at 10 µM, stronger effect = higher value
[5] = target: Beta-2 adrenergic receptor (Homo sapiens) (UniProt P07550); assay: agonist-induced loss of surface beta2AR – cell-based, FAP fluorogen, flow cytometry, validation set, pilot screen (AID 504459;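 active = percent response above 42, roughly 3 SD of non-fluorescent test compounds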;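 note: agonist-driven loss of surface beta2AR via internalization measured by FAP dye flow cytometry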); conditions: Am2.2-beta2AR cells, at 10 µM, stronger effect = higher value
[6] = target: AP-2 complex subunit beta (Homo sapiens) (UniProt P63010); assay: beta-arrestin/AP2 interaction blockers – biochemical, validation set, GST-AP2 beads, flow cytometry, pilot screen (AID 504541); conditions: FITC arrestin peptide, at 10 µM, stronger effect = higher value, AP2 beta2 appendage fragment, R879A mutant;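 note: AP2 carries R879A mutation and is captured from E. coli lysate; bead-bound FITC arrestin peptide fluorescence measuring arrestin peptide binding to AP2; 0% = DMSO wells and 100% = excess unlabeled arrestin peptide control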
[7] = cytosolic pH regulators acting via V-ATPase – S. cerevisiae, pHLuorin, HTS validation (AID 504600; in the data active = response above about 15%;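 note: plate controls were DMSO for no effect and reference compound for full effect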); conditions: V-ATPase proton transport, at 10 µM, stronger effect = higher value
[8] = system: anti-desmoglein-3 scFv antibody binding to human DSG3; assay: blockers of pathogenic pemphigus antibody–desmoglein-3 binding – biochemical, validation compound set, bead-based, flow cytometry, pilot screen (AID 588368;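 active = binding below the plate cutoff, the plate median minus 3 SD, with a reading above zero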;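 note: signal is the median channel fluorescence of bead-bound GFP antibody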); conditions: Protein G beads, DSG3-Fc, scFv-GFP binding, at 10 µM, stronger effect = lower value
[9] = Nile Red efflux blockade in pump-expressing yeast – validation compound set, multiplex, phenotypic, pilot screen (AID 588506;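 active = efflux inhibition above 0.42, the validation set average plus 4 SD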;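 note: Nile Red retained in cells so higher fluorescence means more efflux inhibition; 0 = negative control wells and 1 = enniatin B 25 µM full block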); conditions: S. cerevisiae pump-expressing triplex, Nile Red efflux flow cytometry; at 10 µM; stronger effect = higher value; the pumps come from Candida albicans
[10] = target: ATP-binding cassette sub-family B member 6 (Homo sapiens) (UniProt Q9NP58); assay: blockers of ABCB6-driven porphyrin uptake – K562-ABCB6 cells, flow cytometry, validation set, pilot screen (AID 588550;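 active = inhibition above the screen-wide mean plus 3 SD, about 51%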;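 note: 0% = DMSO wells and 100% = benzethonium chloride 70 µM positive control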); conditions: K562-ABCB6 porphyrin accumulation, 1 h, at 10 µM, stronger effect = higher value
[11] = AML differentiation inducers, ER-HoxA9 marrow cells – cell-based, GFP/MAC1 double positive, flow cytometry, validation set, primary screen (AID 588685;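 active = differentiation response of at least 50%, scaled between solvent and reference control, from cells with both markers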;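 note: compound exposure lasts four days before antibody staining and flow analysis; 0% = DMSO wells and 100% = 5 µM fulvestrant positive control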); conditions: stronger effect = higher value, normalized: vehicle 0, fulvestrant 100

Sequence of Beta-adrenergic receptor kinase 1 (Homo sapiens) (P25098 whole entry, looked up): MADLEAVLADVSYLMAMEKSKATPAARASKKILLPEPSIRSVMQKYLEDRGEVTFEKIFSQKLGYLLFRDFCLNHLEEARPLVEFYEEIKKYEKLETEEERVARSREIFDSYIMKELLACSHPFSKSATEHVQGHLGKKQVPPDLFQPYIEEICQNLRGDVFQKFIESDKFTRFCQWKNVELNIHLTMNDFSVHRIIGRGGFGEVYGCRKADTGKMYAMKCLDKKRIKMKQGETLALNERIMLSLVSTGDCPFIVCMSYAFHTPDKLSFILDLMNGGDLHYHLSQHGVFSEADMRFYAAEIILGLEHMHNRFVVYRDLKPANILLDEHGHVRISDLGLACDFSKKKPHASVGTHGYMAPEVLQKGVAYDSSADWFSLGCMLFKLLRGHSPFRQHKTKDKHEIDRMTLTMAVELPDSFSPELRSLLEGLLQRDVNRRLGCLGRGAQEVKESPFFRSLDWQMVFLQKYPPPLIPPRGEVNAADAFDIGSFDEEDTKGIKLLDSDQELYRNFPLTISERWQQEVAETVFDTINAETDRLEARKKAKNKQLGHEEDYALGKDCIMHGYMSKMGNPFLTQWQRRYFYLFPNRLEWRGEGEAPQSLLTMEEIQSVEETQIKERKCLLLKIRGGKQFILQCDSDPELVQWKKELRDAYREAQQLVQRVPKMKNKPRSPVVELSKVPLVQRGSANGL
Sequence of AP-2 complex subunit beta (Homo sapiens) (P63010 whole entry, looked up, the tested form may be a part, one chain of several): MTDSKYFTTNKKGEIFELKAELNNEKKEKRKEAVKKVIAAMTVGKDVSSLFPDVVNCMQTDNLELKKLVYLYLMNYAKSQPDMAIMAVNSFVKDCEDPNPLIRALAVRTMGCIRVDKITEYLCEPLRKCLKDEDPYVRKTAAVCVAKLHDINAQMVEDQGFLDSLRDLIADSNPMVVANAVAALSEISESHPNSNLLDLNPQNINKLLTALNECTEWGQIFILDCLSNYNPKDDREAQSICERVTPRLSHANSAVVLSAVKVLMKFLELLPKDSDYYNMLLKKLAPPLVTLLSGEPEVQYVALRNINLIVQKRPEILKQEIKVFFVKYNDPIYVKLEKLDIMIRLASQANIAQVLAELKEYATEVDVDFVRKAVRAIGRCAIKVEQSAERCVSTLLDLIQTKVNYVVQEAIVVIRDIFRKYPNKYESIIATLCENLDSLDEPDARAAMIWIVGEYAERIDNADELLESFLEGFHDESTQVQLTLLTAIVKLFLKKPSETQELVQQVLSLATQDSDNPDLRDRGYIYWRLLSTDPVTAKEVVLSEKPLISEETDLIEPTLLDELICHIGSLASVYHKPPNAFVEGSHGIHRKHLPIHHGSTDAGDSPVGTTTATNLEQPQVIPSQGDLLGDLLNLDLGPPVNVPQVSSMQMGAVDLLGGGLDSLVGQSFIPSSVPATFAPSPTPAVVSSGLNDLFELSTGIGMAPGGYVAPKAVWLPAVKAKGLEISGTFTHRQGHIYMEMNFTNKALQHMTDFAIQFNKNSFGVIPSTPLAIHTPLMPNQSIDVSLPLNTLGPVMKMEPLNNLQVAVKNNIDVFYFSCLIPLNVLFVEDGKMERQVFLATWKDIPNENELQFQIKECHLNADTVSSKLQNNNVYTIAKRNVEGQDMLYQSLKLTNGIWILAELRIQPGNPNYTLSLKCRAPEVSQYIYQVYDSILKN
Sequence of Integrin beta-1 (Homo sapiens) + Integrin alpha-4 (Homo sapiens) (P05556 whole entry, looked up): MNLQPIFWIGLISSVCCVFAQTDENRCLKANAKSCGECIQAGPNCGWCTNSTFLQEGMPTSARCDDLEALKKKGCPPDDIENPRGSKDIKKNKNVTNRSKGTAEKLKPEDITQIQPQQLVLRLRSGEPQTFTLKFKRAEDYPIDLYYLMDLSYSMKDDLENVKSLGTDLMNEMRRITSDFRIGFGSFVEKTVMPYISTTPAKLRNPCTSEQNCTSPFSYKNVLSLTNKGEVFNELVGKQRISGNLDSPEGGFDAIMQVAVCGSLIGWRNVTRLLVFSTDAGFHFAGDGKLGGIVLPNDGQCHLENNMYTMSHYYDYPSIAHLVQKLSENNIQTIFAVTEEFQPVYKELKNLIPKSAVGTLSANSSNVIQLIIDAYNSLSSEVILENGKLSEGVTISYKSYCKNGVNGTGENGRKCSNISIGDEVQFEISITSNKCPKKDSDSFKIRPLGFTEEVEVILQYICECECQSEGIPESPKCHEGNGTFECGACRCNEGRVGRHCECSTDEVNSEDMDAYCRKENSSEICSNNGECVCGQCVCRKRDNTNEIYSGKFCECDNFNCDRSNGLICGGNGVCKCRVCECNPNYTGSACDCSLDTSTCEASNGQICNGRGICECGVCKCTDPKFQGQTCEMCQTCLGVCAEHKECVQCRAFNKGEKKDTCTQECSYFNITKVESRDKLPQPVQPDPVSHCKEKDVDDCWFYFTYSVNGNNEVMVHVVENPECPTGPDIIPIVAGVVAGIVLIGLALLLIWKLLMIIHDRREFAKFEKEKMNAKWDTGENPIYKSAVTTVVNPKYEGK
Sequence of Integrin beta-1 (Homo sapiens) + Integrin alpha-4 (Homo sapiens) (P13612 whole entry, looked up): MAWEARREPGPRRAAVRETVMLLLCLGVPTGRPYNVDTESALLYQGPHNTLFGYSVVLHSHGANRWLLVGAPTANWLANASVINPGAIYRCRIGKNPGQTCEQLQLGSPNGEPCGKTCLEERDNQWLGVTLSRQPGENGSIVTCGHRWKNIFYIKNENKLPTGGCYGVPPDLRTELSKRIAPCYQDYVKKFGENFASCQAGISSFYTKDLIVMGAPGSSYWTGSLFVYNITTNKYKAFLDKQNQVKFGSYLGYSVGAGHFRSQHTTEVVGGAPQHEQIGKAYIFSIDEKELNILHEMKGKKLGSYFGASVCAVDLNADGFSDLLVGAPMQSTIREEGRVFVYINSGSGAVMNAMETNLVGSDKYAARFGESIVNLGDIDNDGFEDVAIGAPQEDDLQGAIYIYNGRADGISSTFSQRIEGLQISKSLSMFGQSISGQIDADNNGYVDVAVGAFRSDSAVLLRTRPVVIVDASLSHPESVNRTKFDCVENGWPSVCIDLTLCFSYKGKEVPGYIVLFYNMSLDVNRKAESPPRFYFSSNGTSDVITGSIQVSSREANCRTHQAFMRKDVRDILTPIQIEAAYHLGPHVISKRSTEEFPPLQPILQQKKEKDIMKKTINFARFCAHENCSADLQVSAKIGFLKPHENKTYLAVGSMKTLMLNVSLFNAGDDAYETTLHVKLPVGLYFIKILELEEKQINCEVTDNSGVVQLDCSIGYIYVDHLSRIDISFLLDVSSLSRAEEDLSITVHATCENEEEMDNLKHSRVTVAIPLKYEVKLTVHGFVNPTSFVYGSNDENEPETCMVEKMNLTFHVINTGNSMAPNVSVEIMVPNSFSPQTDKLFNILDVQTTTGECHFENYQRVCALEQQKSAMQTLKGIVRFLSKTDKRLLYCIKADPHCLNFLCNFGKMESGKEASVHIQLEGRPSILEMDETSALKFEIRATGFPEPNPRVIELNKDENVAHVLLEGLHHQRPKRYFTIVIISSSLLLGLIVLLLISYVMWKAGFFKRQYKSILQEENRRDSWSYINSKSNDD
Sequence of ATP-binding cassette sub-family B member 6 (Homo sapiens) (Q9NP58 whole entry, looked up): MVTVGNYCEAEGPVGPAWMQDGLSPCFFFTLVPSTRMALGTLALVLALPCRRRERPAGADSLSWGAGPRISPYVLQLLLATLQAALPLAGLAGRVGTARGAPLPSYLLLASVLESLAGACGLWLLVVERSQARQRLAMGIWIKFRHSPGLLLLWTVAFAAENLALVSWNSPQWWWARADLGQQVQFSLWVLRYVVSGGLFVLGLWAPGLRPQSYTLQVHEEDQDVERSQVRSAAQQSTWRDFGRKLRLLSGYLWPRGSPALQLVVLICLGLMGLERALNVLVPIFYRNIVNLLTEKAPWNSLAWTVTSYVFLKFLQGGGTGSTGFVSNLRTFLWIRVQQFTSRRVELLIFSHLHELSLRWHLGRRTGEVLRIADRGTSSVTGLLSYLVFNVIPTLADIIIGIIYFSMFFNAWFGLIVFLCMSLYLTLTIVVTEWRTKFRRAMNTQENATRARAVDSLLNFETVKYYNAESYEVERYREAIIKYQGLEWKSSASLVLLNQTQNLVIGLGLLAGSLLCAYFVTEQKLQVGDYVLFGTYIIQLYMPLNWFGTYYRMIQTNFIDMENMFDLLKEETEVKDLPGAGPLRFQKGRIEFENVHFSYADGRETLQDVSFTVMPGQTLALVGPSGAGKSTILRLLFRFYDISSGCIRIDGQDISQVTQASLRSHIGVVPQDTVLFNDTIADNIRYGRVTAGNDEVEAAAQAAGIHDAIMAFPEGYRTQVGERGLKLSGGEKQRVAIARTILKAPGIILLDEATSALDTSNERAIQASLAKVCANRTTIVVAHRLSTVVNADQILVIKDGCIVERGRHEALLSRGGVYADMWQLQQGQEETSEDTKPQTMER
Sequence of Beta-2 adrenergic receptor (Homo sapiens) (P07550 whole entry, looked up, the tested form may be a part): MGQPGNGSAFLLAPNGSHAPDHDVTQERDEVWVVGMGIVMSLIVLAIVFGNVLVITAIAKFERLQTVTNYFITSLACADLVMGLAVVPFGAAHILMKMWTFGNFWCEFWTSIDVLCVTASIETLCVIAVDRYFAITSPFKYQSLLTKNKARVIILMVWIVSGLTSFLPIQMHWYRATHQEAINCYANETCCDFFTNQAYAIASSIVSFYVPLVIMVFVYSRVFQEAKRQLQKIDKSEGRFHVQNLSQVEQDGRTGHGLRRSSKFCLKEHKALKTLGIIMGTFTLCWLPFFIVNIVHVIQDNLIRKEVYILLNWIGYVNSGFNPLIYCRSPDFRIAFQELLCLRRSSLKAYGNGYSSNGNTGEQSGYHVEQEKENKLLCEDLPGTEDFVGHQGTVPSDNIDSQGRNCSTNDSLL

Cc1nc2ccccc2c(=O)n1N
active: differentiation response [11] 58.4%
64.8%: double positive events [1]
inactive: vesicle binding response [1] 160% | inhibition [2] 5.03% | superoxide response (% of plate) [3] 95.7% | aptamer binding inhibition [4] -1% | response [5] -0.52% | inhibition [6] -8.13% | response [7] -5.43% | binding (% of control) [8] 106% | efflux inhibition (fraction of control) [9] 0.15 | inhibition [10] 6%

CCC(=O)Oc1ccc(/C(CC)=C(\CC)c2ccc(OC(=O)CC)cc2)cc1
67.2%: double positive events [1]
inactive: vesicle binding response [1] 174% | inhibition [2] 19.1% | superoxide response (% of plate) [3] 94.7% | aptamer binding inhibition [4] 3% | response [5] -5.73% | inhibition [6] -4.91% | response [7] 2.77% | binding (% of control) [8] 84.1% | efflux inhibition (fraction of control) [9] -0.02 | inhibition [10] 11% | differentiation response [11] -4.09%

COC(=O)c1cc(-c2c(C)oc3cc(OC)ccc3c2=O)c(C)o1
inactive: vesicle binding response [1] 199% | inhibition [2] 2.3% | superoxide response (% of plate) [3] 96.8% | aptamer binding inhibition [4] 1% | response [5] 7.03% | inhibition [6] 2.24% | response [7] 1.93% | binding (% of control) [8] 105% | efflux inhibition (fraction of control) [9] -0.1 | inhibition [10] 8% | differentiation response [11] 18.4%
59.2%: double positive events [1]

OC(COCc1ccccc1)CN1CCN(Cc2ccc3c(c2)OCO3)CC1 (stereo not drawn)
inactive: vesicle binding response [1] 189% | inhibition [2] 7.76% | superoxide response (% of plate) [3] 110% | aptamer binding inhibition [4] 2% | response [5] 4.46% | inhibition [6] -4.35% | response [7] 4.61% | binding (% of control) [8] 97.8% | efflux inhibition (fraction of control) [9] -0.21 | inhibition [10] 4% | differentiation response [11] 8.8%
59.4%: double positive events [1]
